For assay [1], the target named is Luciferin 4-monooxygenase (Photinus pyralis) (UniProt P08659). As to the kind of experiment: Biochemical firefly luciferase enzyme assay for NPC (AID 624030). Also: nearly all actives have a fitted effect of over 70% in size. Also: potency is read from the fitted curve at half-maximal effect. The essentials:
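Purified P. pyralis luciferase at 10 nM in 50 mM Tris Acetate (final), luminescence read within 5 minutes of enzyme addition to compounds. Activity normalised to PTC124 versus DMSO; concentration-response curves classed by r2, magnitude and activity.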

Assay [2] is described as follows: S16 Schwann cell PMP22 intronic element firefly luciferase assay (AID 624032). Also: nearly all actives have a fitted effect of over 30% in size. Also: potency is read from the fitted curve at half-maximal effect. The essentials: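 Rat S16 Schwann cells stably carrying firefly luciferase driven by a PMP22 intronic element, in 10% FBS, treated 24 h at 37 C. ONE-Glo luminescence normalized to PTC124 control and DMSO (0%); curves classed by r2, magnitude and activity.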
Assay [3] is described as follows: qHTS assay for small molecule agonists of the antioxidant response element (ARE) signaling pathway (AID 651741; active = well fitted activation curve with a large enough effect in the signal ratio; the % refers to the signal ratio; also: potency is read from the fitted curve at half-maximal effect; as to activation: % of control where 0% means no effect). The essentials: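 Stably integrated ARE-beta-lactamase reporter HepG2 cells; 16 h compound incubation, 37 C; LiveBLAzer FRET substrate 2 h at room temperature; fluorescence intensity.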
Assay [4] in a line: qHTS assay for small molecule activators of the p53 signaling pathway (AID 651743; active = well fitted activation curve with a large enough effect in the signal ratio, not every such curve was filed as active; the % refers to the signal ratio; also: potency is read from the fitted curve at half-maximal effect; as to activation: % of control where 0% means no effect). To be noted: HCT-116 p53RE-bla, beta-lactamase FRET ratio, 16 h; activation: stronger effect = higher value. The essentials:
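Following 16 hours of compound exposure at 37 C, HCT-116 cells bearing the p53RE-bla reporter were loaded with LiveBLAzer B/G FRET substrate for 2 hours at room temperature and fluorescence intensity was recorded.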

Assay [5] is described as follows: S16 Schwann cell viability assay (CellTiter-Glo assay) (AID 624031).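 Also: native untransfected S16 rat Schwann cells; cellular ATP luminescence as a viability measure; plate controls were DMSO-treated cells for no effect and cell-free wells for full effect; nearly all actives have a fitted effect of over 70% in size.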 The essentials:
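Parental S16 cells, 24 h compound, 37 °C. ATP-luminescence viability; DMSO = 0% activity, empty wells as reference; curves classified by fit quality and efficacy.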

The target of assay [6] is Glutaminase kidney isoform, mitochondrial (Homo sapiens) (UniProt O94925). Kind of assay: qHTS for Inhibitors of Glutaminase (GLS): LOPAC Validation (AID 624146). Also: nearly all actives have a fitted effect of over 60% in size. Also: potency is read from the fitted curve at half-maximal effect. In a few lines:
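hKGA; 45 mM KH2PO4 pH 8.2 + 0.02% Tween-20; cpd via pin tool; 1 mM Gln soln; GluOx/HRP/Amplex Red; RT 30 min; fluor. t0 & final.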

A short description of assay [7]: qHTS of Trypanosoma Brucei Inhibitors: LOPAC Validation (AID 624147). Also: 0% is about no effect. In a few lines:
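Readout: single end-point luminescence (Kinase-Glo Plus, 10 min). Reaction conditions were TbPYK/substrate plus 130 uM ADP, 45 min at RT, pH 7.2 TEA buffer. No-enzyme wells served as controls, and data were normalized before concentration-response fitting.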

Assay [8] has as its target Glucagon-like peptide 1 receptor (Homo sapiens) (UniProt P43220). Kind of assay: qHTS of GLP-1 Receptor Agonists: LOPAC Validation (AID 624148).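 Also: 0% is about no effect; higher luminescence signal means agonism.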 In a few lines: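 HEK293 cells stably co-expressing GLP-1R and a cAMP-responsive luciferase reporter, plated 12 hours before compound, then incubated 4-6 hr at 37 deg C. Luminescence read 12 min after detection reagent.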
A short description of assay [9]: qHTS of Nrf2 Activators: LOPAC Validation (AID 624149). Also: 0% is about no effect. In a few lines: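 Luciferase signal from ARE activation, read with Steady-Glo after 30 min at room temperature. Compounds were pin-transferred onto AREc32_Fluc cells (1000/well, OPTI-MEM/5% FBS, seeded overnight) and left 24 hr at 37 deg C.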
Assay [10] addresses Voltage-gated inwardly rectifying potassium channel KCNH2 (Homo sapiens) (UniProt Q12809). As to the kind of experiment: qHTS Assay for Small Molecule Inhibitors of the Human hERG Channel Activity (AID 588834).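 Also: lower thallium flux fluorescence means stronger hERG block; nearly all actives have a fitted effect of over 50% in size.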 Also: potency is read from the fitted curve at half-maximal effect. In a few lines:
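Cells were infected with hERG-BacMam virus for 4 hrs at room temperature, grown overnight, then seeded at 2000/well. After dye loading and roughly 10 min compound treatment, thallium influx was triggered and fluorescence recorded.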

Assay [11] in a line: qHTS assay for small molecule activators of the nuclear factor-kappa B (NF-kB) signaling pathway (AID 651749; active = well fitted activation curve with a large enough effect in the signal ratio; the % refers to the signal ratio; also: % of control where 0% means no effect). Conditions: NF-kB-bla ME-180 cells, beta-lactamase FRET ratio, 16 h; stronger effect = higher value. The essentials:
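In this qHTS format, compounds acting as activators increase NF-kB-driven beta-lactamase in ME-180 cells, measured as disrupted FRET after 16 hr exposure at 37C and 5% CO2.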

Assay [12] in a line: HTS Assay for Allosteric Antagonists of the Human D2 Dopamine Receptor: Hit Validation in HTRF (AID 624455).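 Also: stable D1 dopamine receptor cell line scored for blocking the D1 response; % is scaled to controls: 0 for no effect and ±100 for the full control effect.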 In a few lines: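 Inhibition of the D1-mediated response was measured by HTRF. Cells used were a line stably expressing the D1 dopamine receptor.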
Assay [13] is described as follows: S16 Schwann cell PMP22 intronic element beta-lactamase assay (AID 624044; calls by dose curve;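 also: 0% = DMSO and -100% = potassium clavulanate positive control; nearly all actives have a fitted effect of over 15% in size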). The essentials: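 Beta-lactamase reporter under a PMP22 intronic regulatory element in stable S16 rat Schwann cells; 24 h compound exposure. 460 nm blue signal normalized between DMSO (0%) and potassium clavulanate, with 535 nm FRET tracking viability; curves classed by r2 and response.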

Assay [14] can be described thus: Cytotoxicity counterscreen for NFkB agonists and antagonists (AID 624476). Also: potency is read from the fitted curve at half-maximal effect.
Assay [15] can be described thus: qHTS Assay for Identification of Small Molecule Agonists for NFkB Signaling Pathway. (AID 624478).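 Also: compounds tested together with TNF alpha at its EC50 of 10 pM; 0% is about no effect.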 In a few lines: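 Compounds were added with 10 pM TNF alpha (EC50 level) to ME-180 NFkB-bla cells in low-serum Opti-MEM and incubated 5 hrs at 37 C. Beta-lactamase FRET read-out used 405 nm excitation and 460 and 530 nm emission.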
Assay [16] can be described thus: Cell Proliferation Assay against the TMD8 Cell Line (AID 651645).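 Also: cells exposed to compound for 48 h before reading.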 Conditions: TMD8 DLBCL cell line proliferation/viability; at 46.1 µM (top of the series). In a few lines: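 Seed log-phase TMD8 cells in RPMI containing 5% FBS, add compounds at once, incubate 48 hours at 37C. Equilibrate to room temperature, add CellTiter-Glo, read luminescence after 15 minutes and express relative to DMSO and bortezomib controls.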

Assay [17] is described as follows: Cell Proliferation Assay against the HBL1 Cell Line (AID 651646).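 Also: cells exposed to compound for 48 h before reading.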 Conditions: HBL1 DLBCL cells; at 46.1 µM (top of the series). In a few lines:
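HBL1, 500 cells/well, RPMI no phenol red + 5% FBS; cpd pinned, 48 h 37C/5% CO2; CellTiter-Glo, 15 min RT, luminescence. % activity: DMSO = 100%, bortezomib 9.2 uM final = 0%.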

Assay [18] is described as follows: Cell Proliferation Assay against the TMD8 Cell Line (Caspase readout at 16 hrs) (AID 651712). Also: potency is read from the fitted curve at half-maximal effect. The essentials:
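Caspase-Glo luminescence after 16 h compound exposure of TMD8 cells, 37 °C, 5% CO2. Medium: RPMI without phenol red, 5% FBS. Normalisation: DMSO = 0%, bortezomib 9.2 uM final = 100%.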

A short description of assay [19]: qHTS Assay for Identification of Small Molecule Antagonists for NFkB Signaling Pathway. (AID 624479; calls by dose curve;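 also: pathway stimulated with TNF alpha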; also: potency is read from the fitted curve at half-maximal effect).

Several values for one entry are separate records, joined by “and”; a condition that tells them apart may be missing. Equal entries are not always repeated. Results filed as inconclusive are left out. Activity calls are given as the source filed them. Unless noted, calls follow the shape of the dose curve; as a rule, active = well fitted curve in the direction sought with a large enough effect; inconclusive = small, poorly fitted or top-dose-only effect, or another doubt; inactive = no such curve, though single readings can be large; an effect the other way counts as inactive or inconclusive.

This note sets out measurements from PubChem BioAssay (NCATS).

Chain of Glucagon-like peptide 1 receptor (Homo sapiens) (P43220 whole entry, looked up): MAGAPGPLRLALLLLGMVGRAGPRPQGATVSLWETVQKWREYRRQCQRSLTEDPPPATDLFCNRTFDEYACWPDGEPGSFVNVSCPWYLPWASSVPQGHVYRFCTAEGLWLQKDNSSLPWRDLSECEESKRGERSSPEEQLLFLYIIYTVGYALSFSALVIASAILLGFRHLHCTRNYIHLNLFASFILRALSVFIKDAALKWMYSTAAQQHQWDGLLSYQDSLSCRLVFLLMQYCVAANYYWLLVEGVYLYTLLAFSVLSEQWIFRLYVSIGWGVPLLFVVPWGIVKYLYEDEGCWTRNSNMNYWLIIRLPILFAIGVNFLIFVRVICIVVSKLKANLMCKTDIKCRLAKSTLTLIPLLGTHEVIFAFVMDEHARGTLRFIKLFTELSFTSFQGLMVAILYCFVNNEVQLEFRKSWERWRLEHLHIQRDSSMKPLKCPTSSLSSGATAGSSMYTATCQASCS
Chain of Glutaminase kidney isoform, mitochondrial (Homo sapiens) (O94925 whole entry, looked up, canonical isoform): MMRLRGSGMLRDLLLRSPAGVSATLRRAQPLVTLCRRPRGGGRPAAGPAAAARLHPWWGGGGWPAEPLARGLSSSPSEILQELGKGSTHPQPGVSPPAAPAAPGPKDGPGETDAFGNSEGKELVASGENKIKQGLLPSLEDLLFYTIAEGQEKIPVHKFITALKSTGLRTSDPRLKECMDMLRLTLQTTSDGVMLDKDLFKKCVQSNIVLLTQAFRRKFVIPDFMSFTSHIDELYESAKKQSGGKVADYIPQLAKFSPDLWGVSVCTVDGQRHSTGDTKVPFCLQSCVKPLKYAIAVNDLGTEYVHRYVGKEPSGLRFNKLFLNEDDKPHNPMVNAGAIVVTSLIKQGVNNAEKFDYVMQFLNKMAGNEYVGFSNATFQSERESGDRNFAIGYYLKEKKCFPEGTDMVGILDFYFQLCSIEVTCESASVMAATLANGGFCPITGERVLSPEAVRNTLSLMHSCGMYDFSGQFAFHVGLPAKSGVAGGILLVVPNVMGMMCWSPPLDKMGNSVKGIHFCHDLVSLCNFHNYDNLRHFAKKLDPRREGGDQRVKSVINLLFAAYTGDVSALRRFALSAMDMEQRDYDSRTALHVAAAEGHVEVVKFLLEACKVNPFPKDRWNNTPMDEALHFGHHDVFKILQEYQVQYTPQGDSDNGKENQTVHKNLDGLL
Chain of Voltage-gated inwardly rectifying potassium channel KCNH2 (Homo sapiens) (Q12809 whole entry, looked up): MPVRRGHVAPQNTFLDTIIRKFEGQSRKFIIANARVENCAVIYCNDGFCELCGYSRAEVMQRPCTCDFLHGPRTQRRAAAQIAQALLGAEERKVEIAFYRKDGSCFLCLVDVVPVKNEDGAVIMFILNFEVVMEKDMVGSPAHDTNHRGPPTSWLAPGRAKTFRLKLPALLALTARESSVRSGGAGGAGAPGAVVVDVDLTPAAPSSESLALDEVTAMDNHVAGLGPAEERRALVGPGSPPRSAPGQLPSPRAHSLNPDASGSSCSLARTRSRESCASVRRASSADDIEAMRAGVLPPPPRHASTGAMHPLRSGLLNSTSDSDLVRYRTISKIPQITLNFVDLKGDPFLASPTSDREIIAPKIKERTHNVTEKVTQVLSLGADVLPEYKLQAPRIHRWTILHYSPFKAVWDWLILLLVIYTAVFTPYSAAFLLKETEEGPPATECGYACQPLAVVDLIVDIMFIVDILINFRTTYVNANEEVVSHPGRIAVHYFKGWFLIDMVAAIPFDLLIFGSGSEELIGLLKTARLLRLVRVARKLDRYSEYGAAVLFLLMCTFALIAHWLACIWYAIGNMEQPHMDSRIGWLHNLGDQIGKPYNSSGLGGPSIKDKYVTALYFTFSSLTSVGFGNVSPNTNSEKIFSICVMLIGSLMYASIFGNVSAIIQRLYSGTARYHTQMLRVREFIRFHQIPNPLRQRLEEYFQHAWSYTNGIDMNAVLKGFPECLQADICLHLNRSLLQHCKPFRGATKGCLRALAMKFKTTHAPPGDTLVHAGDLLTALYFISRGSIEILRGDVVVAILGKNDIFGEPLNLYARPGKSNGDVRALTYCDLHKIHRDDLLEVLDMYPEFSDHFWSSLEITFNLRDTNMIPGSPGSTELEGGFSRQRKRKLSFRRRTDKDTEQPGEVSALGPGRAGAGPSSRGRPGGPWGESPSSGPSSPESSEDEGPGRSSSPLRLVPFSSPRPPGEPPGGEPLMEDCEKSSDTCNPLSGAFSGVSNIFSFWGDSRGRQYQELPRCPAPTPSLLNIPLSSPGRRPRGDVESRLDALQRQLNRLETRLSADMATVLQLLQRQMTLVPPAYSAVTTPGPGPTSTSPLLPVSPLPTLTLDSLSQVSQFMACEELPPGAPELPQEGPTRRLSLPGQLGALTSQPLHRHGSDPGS
Chain of Luciferin 4-monooxygenase (Photinus pyralis) (P08659 whole entry, looked up): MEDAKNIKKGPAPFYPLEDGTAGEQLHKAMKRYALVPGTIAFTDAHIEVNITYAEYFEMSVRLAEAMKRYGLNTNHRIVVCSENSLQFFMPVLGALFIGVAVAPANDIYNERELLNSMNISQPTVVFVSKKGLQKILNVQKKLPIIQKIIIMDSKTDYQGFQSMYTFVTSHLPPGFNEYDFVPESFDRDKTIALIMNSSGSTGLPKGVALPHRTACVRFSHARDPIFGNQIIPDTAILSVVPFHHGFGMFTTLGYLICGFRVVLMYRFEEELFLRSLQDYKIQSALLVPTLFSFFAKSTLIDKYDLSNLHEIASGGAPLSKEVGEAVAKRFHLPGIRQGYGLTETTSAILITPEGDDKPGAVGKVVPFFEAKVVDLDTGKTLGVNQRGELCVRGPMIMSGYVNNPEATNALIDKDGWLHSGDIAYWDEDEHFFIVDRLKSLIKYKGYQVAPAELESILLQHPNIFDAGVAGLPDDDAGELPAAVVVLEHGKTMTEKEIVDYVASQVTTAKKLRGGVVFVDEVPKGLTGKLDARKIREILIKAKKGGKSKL

Consider `CC(=O)Oc1ccccc1C(=O)Nc1ncc([N+](=O)[O-])s1`, for which the Potency in assay [1] is 0.721 µM (active); in [3], 18.8 µM (active); in assay [4], 12.6 µM (active). The Potency entry in assay [2] was “inactive”.
For the molecule `CCCN1CCC[C@@H]2Cc3[nH]ncc3C[C@H]21`, the Potency result in assay [1], in assay [5], in assay [2] and in assay [6] was “inactive” each time. The result in [7], in assay [8] and in assay [9] was inactive.
Take `O=c1oc2ccccc2c(O)c1C(CC(O)c1ccc(-c2ccc(Br)cc2)cc1)c1ccccc1` (stereo not given): the Potency result in assay [10] is “inactive”. For the same molecule, the Potency in assay [3] was 27.3 µM (active). For the same molecule, in assay [11], the activation is -6.71% (inactive).
As for `O=C(O)c1ccc2[nH]cc(CCCCN3CC=C(c4ccccc4)CC3)c2c1`, the Potency result in assay [10], in assay [1] and in assay [2] was “inactive” in each case.
Regarding `C=C(C)[C@H]1Cc2c(ccc3c2O[C@@H]2COc4cc(OC)c(OC)cc4[C@@H]2C3=O)O1`, the Potency result in [10], in assay [1], in [5] and in assay [12] was “inactive” each time. Moreover, the Potency in assay [6] is 11.2 µM (active). Also, the outcome in assay [7], in assay [8] and in assay [9] was inactive. Further, the activation in assay [11] was 7.78% (inactive).
Turning to `CN1CCN(C2=Nc3cc(Cl)ccc3Nc3ccccc32)CC1`, the Potency result in assay [1] is “inactive”.
Regarding `CCC(COC(=O)c1cc(OC)c(OC)c(OC)c1)(c1ccccc1)N(C)C` (stereo not given), the Potency entry in assay [1], in assay [5], in assay [2] and in assay [13] was “inactive” in each case.
As for `Cc1ccc2c(n1)Oc1ccc(C(C)C(=O)OCC(=O)N(C)C)cc1C2` (stereo not given), in assay [1], the Potency was 14.4 µM (active).
On to `CC(CCc1ccccc1)NC(C)C(O)c1ccc(O)cc1` (stereo not given), for which the Potency in assay [10] is 7.08 µM (active) and 2 µM (active). Moreover, the Potency result in assay [1], in [5] and in assay [12] was “inactive” each time. For the same molecule, the outcome in [7] and in assay [9] was inactive.
Regarding `c1ccc2c(c1)OCC(C1=NCCN1)O2` (stereo not given), the Potency entry in assay [10], in assay [1], in assay [6] and in assay [12] was “inactive” throughout. The result in assay [7] and in [8] was inactive.
In the case of `CO[C@]12CC[C@@]3(C[C@@H]1[C@](C)(O)C(C)(C)C)[C@@H]1Cc4ccc(O)c5c4[C@@]3(CCN1CC1CC1)[C@H]2O5`, in [1], the Potency entry is “inactive”.
As to `O=c1[nH]c2ccccc2n1C1CCN(CCCC(c2ccc(F)cc2)c2ccc(F)cc2)CC1`, the Potency result in assay [1], in assay [6] and in [12] was “inactive” in each case. The result in assay [7], in assay [8] and in assay [9] was inactive.
As to `Cc1cccc(C)c1NC(=O)CN1CCCC1=O`, the Potency entry in assay [1], in [6] and in [12] was “inactive” each time. The outcome in assay [7], in [8] and in [9] was inactive.
Regarding `OCCOc1ccccc1`, the Potency result in [10], in [1], in [2] and in [3] was “inactive” throughout. Moreover, in [4], the activation was -4.8% (inactive) and -3.64% (inactive).
For `Cc1sc2c(c1C)C(c1ccc(Cl)cc1)=N[C@@H](CC(=O)OC(C)(C)C)c1nnc(C)n1-2`, in assay [14], the Potency result is “inactive”. For the same molecule, the result in assay [15] was inactive. Moreover, in assay [16], the viability (% of control) stood at 2.73%. In addition, the viability, percent of control in [17] is 13.5%. For the same molecule, the Potency in assay [18] was 0.469 µM (active).
As to `CNCCC(Oc1ccc(C(F)(F)F)cc1)c1ccccc1` (stereo not given), the Potency result in [2] was “inactive”.
For the molecule `CN(C)CCN(C)CCc1ccc(Cl)c(Cl)c1`, the Potency result in assay [14] and in assay [18] was “inactive” throughout. In assay [15], the outcome was inactive. The viability (% of control) in [16] was found to be 74%. In [17], the viability, percent of control is 73.4%.
With `CC1=C2C[C@@H]3[C@@H](CC=C4C[C@@H](O)CC[C@@]43C)[C@@H]2CC[C@]12O[C@H]1C[C@H](C)CN[C@H]1[C@H]2C`, in assay [14], the Potency result is “inactive”. Also, in [15], the call was inactive. Moreover, in assay [16], the viability (% of control) was determined as 62.9%. Also, the viability, percent of control in assay [17] worked out at 69.1%.
`CNCC[C@H](Oc1cccc2ccccc12)c1cccs1`: the Potency in assay [2] is 20.3 µM (active).
Take `O=C(O)C(=O)c1cn(Cc2ccccc2)c2ccc(-c3ccc(OC(F)(F)F)cc3)cc12`: the values for the Potency in assay [14] and in assay [19] were 18.7 µM (active) and 16.8 µM (active), respectively. For the same molecule, the outcome in assay [15] was inactive. Further, the viability (% of control) in assay [16] was 75.1%. Further, in [17], the viability, percent of control is 68.4%.
With `CC(C)C(=O)Nc1ccc([N+](=O)[O-])c(C(F)(F)F)c1`, in assay [3], the Potency is 61.1 µM (active) and 66.8 µM (active).
In the case of `CC(O)(CS(=O)(=O)c1ccc(F)cc1)C(=O)Nc1ccc(C#N)c(C(F)(F)F)c1` (stereo not given), the Potency result in assay [6], in assay [12], in assay [14], in [19] and in [18] was “inactive” throughout. Also, the result in [7], in assay [8], in assay [9] and in assay [15] was inactive. The viability (% of control) in assay [16] was 109%. In [17], the viability, percent of control is 95.3%.
